Experimental data published in PubChem BioAssay (NCI).
Compounds without any hit were thinned out: in the full panel of roughly 83,000, 20% have a hit.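 Cells were grown in 96-well plates and exposed to the test compound at a single concentration for 48 hours; results are reported as percent growth, with values below 10 considered active.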 Active and inactive are the calls of the source.

What was measured:
Assay in all cases: NCI-60 one-dose screen, 48 h (100 = growth as untreated, 0 = no growth, -100 = all killed)
Conditions in all cases: 10 µM unless noted
HCT-15 colon = test system: HCT-15 colon
HT29 colon = test system: HT29 colon
SNB-75 CNS = test system: SNB-75 CNS
SNB-19 CNS = test system: SNB-19 CNS
U251 CNS = test system: U251 CNS
PC-3 prostate = test system: PC-3 prostate
SK-MEL-5 melanoma = test system: SK-MEL-5 melanoma
UACC-62 melanoma = test system: UACC-62 melanoma
LOX IMVI melanoma = test system: LOX IMVI melanoma
SK-MEL-28 melanoma = test system: SK-MEL-28 melanoma

Measured: growth

O=C(/C=C1\C(=O)N(Cc2ccc([N+](=O)[O-])cc2)c2ccccc21)c1ccc(OCCN2CCCC2)cc1
inactive: HCT-15 colon 15.4% | HT29 colon 17.4% | SNB-75 CNS 65.3% | SNB-19 CNS 95.1% | U251 CNS 84.7% | PC-3 prostate 77% | SK-MEL-5 melanoma 88.5% | UACC-62 melanoma 85.8% | LOX IMVI melanoma 16.7% | SK-MEL-28 melanoma 104%

CCCC(CCC)Oc1ccc(CCCC2=C(O)c3ccccc3C(=O)C2=O)cc1
inactive: HCT-15 colon 21.7% | HT29 colon 25.8% | SNB-75 CNS 46.1% | SNB-19 CNS 28.2% | U251 CNS 27.1% | PC-3 prostate 27.7% | SK-MEL-5 melanoma 13.1% | UACC-62 melanoma 30.4% | SK-MEL-28 melanoma 59.2%
active: LOX IMVI melanoma 5.38%

N/C(=N\O)c1ccncc1
inactive: HCT-15 colon 100% | HT29 colon 101% | SNB-75 CNS 86.7% | SNB-19 CNS 104% | U251 CNS 106% | PC-3 prostate 102% | SK-MEL-5 melanoma 113% | UACC-62 melanoma 98.1% | LOX IMVI melanoma 96.2% | SK-MEL-28 melanoma 109%

COc1ccc(Cn2cc3c(c2-c2ccc(OC)cc2)CCc2cnoc2-3)cc1
inactive: HCT-15 colon 14.2% | SNB-75 CNS 11.4% | SNB-19 CNS 45.5% | U251 CNS 24% | PC-3 prostate 24.8% | SK-MEL-5 melanoma 10.6% | UACC-62 melanoma 44% | LOX IMVI melanoma 32.2% | SK-MEL-28 melanoma 51.2%
active: HT29 colon 7.18%

O=C1OC(c2ccc(-c3ccccc3)cc2)=C/C1=C/c1c2ccccc2cc2ccccc12
inactive: HCT-15 colon 74.8% | HT29 colon 103% | SNB-75 CNS 78.7% | SNB-19 CNS 94.1% | U251 CNS 98% | PC-3 prostate 98.5% | SK-MEL-5 melanoma 104% | UACC-62 melanoma 99.3% | LOX IMVI melanoma 95.8% | SK-MEL-28 melanoma 87.7%

COc1cc(-c2nc(/C=C3/C(=O)Nc4ccccc43)c3ccccn23)cc(OC)c1OC
inactive: HCT-15 colon 73.6% | HT29 colon 62.5% | SNB-75 CNS 106% | SNB-19 CNS 90.7% | U251 CNS 91.6% | PC-3 prostate 57.8% | SK-MEL-5 melanoma 51.6% | UACC-62 melanoma 72.7% | LOX IMVI melanoma 72.3% | SK-MEL-28 melanoma 63%

O=C(Nc1cccc(Cn2c(=O)[nH]c3ccc(Oc4ncccn4)cc3c2=O)c1)c1cc(Cl)cc(Cl)c1
inactive: HCT-15 colon 77.3% | HT29 colon 47.4% | SNB-75 CNS 42.6% | SNB-19 CNS 69.4% | U251 CNS 51.1% | PC-3 prostate 64.5% | SK-MEL-5 melanoma 56.8% | UACC-62 melanoma 66.6% | LOX IMVI melanoma 86.3% | SK-MEL-28 melanoma 60.7%

COc1cc(N2C(=O)C=CC2=O)ccc1N1C(=O)C=CC1=O
inactive: HCT-15 colon 109% | HT29 colon 102% | SNB-75 CNS 90.2% | SNB-19 CNS 107% | U251 CNS 97.5% | PC-3 prostate 94.8% | SK-MEL-5 melanoma 104% | UACC-62 melanoma 106% | LOX IMVI melanoma 99.1% | SK-MEL-28 melanoma 103%

CC(=O)OC1CC2C3CCC4C[C@@H](NC(=O)C=C(C)C)CC[C@]4(C)C3CC[C@]2(C)[C@H]1C(C)N(C)C (stereo not given in full)
active: HCT-15 colon -38.7% | HT29 colon -20.9% | SNB-75 CNS 8.51% | SK-MEL-5 melanoma -95.2% | UACC-62 melanoma -52.6% | LOX IMVI melanoma -15% | SK-MEL-28 melanoma -91.3%
inactive: SNB-19 CNS 49.2% | U251 CNS 11.5% | PC-3 prostate 13.1%

[2H]c1nc(=Nc2cc(NC(=O)C=C)c(N(C)CCN(C)C)cc2OC)[nH]c(-c2cn(C([2H])([2H])[2H])c3ccccc23)c1[2H]
inactive: SNB-75 CNS 66.9% | SNB-19 CNS 55.8% | U251 CNS 40.9% | PC-3 prostate 50.2% | SK-MEL-5 melanoma 63.5% | LOX IMVI melanoma 39.2% | SK-MEL-28 melanoma 37.5%
active: HCT-15 colon 1.13% | HT29 colon -3.69% | UACC-62 melanoma -10.7%

CCCCCCN(CCCCCC)CCC(=O)Nc1ccc(S(=O)(=O)c2ccc(NC(=O)CCN(CCCCCC)CCCCCC)cc2)cc1
inactive: HCT-15 colon 72.9% | HT29 colon 29.9% | SNB-75 CNS 71.3% | SNB-19 CNS 88% | U251 CNS 88.4% | PC-3 prostate 76.6% | SK-MEL-5 melanoma 90% | UACC-62 melanoma 91.3% | LOX IMVI melanoma 76.5% | SK-MEL-28 melanoma 91.9%

CCCCCc1ccnc(CC(=O)c2ccc(OC)cc2)c1
inactive: HCT-15 colon 99.7% | HT29 colon 70.5% | SNB-75 CNS 85.7% | SNB-19 CNS 97.8% | U251 CNS 88.7% | PC-3 prostate 76.1% | SK-MEL-5 melanoma 79.4% | UACC-62 melanoma 89.5% | LOX IMVI melanoma 85% | SK-MEL-28 melanoma 104%
